A number with no mark means an inactive call. Active and inactive are the calls of the source.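 The calls were made as follows: active = inhibition reaching about 16% in any single replicate (limit read from the data); inactive = the rest.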
molecular target: Hexokinase HKDC1 (Homo sapiens) (UniProt Q2TB90); test: HKDC1 hexokinase inhibitors, confirmation, biochemical, single concentration (AID 504710); details: recombinant HKDC1, G6PDH/diaphorase/resazurin fluorescence; at 20 µM; hits give high values
Sequence (Q2TB90 whole entry, looked up): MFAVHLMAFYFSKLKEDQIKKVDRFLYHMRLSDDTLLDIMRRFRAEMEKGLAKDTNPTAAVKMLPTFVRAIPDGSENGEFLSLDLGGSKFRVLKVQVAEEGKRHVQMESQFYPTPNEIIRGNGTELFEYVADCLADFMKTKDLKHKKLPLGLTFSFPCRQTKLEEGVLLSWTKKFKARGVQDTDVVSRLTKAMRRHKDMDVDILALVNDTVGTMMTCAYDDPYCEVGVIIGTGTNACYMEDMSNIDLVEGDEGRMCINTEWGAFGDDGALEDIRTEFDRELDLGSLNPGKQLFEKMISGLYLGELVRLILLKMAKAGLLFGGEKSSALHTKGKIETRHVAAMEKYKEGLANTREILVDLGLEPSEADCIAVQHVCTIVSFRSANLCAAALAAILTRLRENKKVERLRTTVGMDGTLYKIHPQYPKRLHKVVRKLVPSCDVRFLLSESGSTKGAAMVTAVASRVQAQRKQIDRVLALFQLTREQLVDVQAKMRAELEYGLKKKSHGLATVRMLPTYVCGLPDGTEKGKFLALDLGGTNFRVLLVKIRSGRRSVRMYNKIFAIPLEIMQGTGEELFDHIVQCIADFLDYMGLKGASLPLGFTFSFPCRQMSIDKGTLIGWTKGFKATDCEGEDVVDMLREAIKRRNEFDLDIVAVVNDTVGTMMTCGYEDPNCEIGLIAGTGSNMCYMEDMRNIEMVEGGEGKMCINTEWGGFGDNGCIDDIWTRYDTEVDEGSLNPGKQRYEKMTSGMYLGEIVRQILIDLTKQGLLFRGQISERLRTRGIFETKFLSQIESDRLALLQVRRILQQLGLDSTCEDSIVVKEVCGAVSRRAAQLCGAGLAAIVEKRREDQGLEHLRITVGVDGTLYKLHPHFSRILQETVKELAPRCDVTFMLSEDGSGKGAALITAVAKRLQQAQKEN

Row | Structure (SMILES) | inhibition
1 | COc1ccc(-c2nc3c(c(=O)n(C)c(=O)n3C)n2CC2CC(c3ccccc3)=NO2)cc1OC (configuration not stated) | -32.8%
2 | CC(=O)C1=C(c2ccccc2)N(C(C)=O)n2c(C)nnc2S1 | -125%
3 | CCc1c(C)c(C#N)c2nc3ccccc3n2c1NC | -43.3%
4 | CCCCNC(=O)c1sc(=S)n2c1[nH]c(=O)c1ccc(C(=O)NCCc3ccc(OC)c(OC)c3)cc12 | 49.8% (active)
5 | CCc1ccc2c(c1)C(NC(C)=O)C(=O)N2CCN1CCOCC1 (configuration not stated) | 57.2% (active)
6 | O=C1C(Cl)=C(Oc2ccccc2)C(=O)c2ccccc21 | 77.7% (active)
7 | O=C1C(Nc2ccc(O)cc2)=C/C(=N/S(=O)(=O)c2cccs2)c2ccccc21 | 56.9% (active)
8 | CC1=NOC(=O)/C1=C\c1ccc(-c2ccc(Cl)cc2Cl)o1 | 47.4% (active)
9 | Cc1ccc(NC2c3ncccc3C(=O)N2c2ccccc2C)cc1C (configuration not stated) | 36.2% (active)
10 | CCCC(=O)NC1=C(Cl)C(=O)c2ccccc2C1=O | 81.4% (active)
11 | Cc1nc2c(c(=O)c3ccccc3n2C)c(=O)n1-c1ccc(F)cc1 | 52.9% (active)
12 | O=C(CSc1n[nH]c(-c2cccnc2)n1)Nc1ccc([N+](=O)[O-])cc1Br | 56.4% (active)
13 | COc1ccccc1C1=NNC(=Nc2cccc(S(=O)(=O)N(C)C)c2)SC1 | -177%
14 | S=C1Cc2ccccc2N1 | -192%
15 | CC(=O)NC1C(=O)N(CCN2CCOCC2)c2ccc(F)cc21 (configuration not stated) | 61.1% (active)
16 | CCC(C)C(N)C1=NC(C(=O)N[C@@H](CC(C)C)C(=O)N[C@H](CCC(=O)[O-])C(=O)N[C@H](C(=O)N[C@H]2CCCCNC(=O)[C@H](CC(N)=O)NC(=O)[C@@H](CC(=O)[O-])NC(=O)[C@H](Cc3cnc[nH]3)NC(=O)[C@@H](Cc3ccccc3)NC(=O)[C@H]([C@@H](C)CC)NC(=O)[C@@H](CCCN)NC2=O)[C@@H](C)CC)CS1.[Zn+2] (some centres not stated) | 74.9% (active)
17 | Fc1ccccc1N=C1NN=C(c2ccccc2)CS1 | -53.4%
18 | Cc1cc(C)c(S(=O)(=O)Nc2cc(SCC(=O)O)c(O)c3ccccc23)cc1C | 41.5% (active)
19 | O=C(O)c1cc(O)c2c(c1)[C@@H]([C@H]1c3cc(C(=O)O)cc(O)c3C(=O)c3c(O[C@@H]4O[C@H](CO)[C@@H](O)[C@H](O)[C@H]4O)cccc31)c1cccc(O[C@@H]3O[C@H](CO)[C@@H](O)[C@H](O)[C@H]3O)c1C2=O | 34.1% (active)

Row | Structure (SMILES) | inhibition
20 | CC(=O)Oc1cccc2c1C(=O)C1CC=CC(OC(C)=O)C1C2=O (configuration not stated) | -65.8%
21 | O=C(CNC(=O)c1ccc2c(c1)OCCO2)N/N=C/c1ccc(O)cc1O | 18.4% (active)
22 | CCCCNC(=O)c1sc(=S)n2c1[nH]c(=O)c1ccccc12 | 56.5% (active)
23 | CC(=NNC(=S)N1CC2CCC(CC2)C1)c1ccncn1 | -61.4%
24 | O=C(COC(=O)c1n[nH]c2ccccc12)c1cccc(Br)c1 | -30.5%
25 | O=C(O)CSc1cc(NS(=O)(=O)c2ccc(Cl)cc2)c2ccccc2c1O | 45.6% (active)
26 | CC(C)(C=O)C1=CC(=O)c2ccccc2C1=O | 41.2% (active)
27 | CC(C)c1nc2oc3c(NCCO)ncnc3c2c2c1COC(C)(C)C2 | 66.2% (active)
28 | Cc1nc([N+](=O)[O-])c(Br)n1CC(=O)c1ccc2ccccc2c1 | 40.1% (active)
29 | CCCc1nc2c(c(=O)c3ccccc3n2C)c(=O)n1-c1ccc(F)cc1 | 58.5% (active)
30 | CCOC(=O)c1c(C)[nH]c(C2=NNC(=Nc3ccccc3OC)SC2)c1C | -86.4%
31 | CCOC(=O)C1=C(Cc2ccc(Cl)cc2)C(=O)c2ccccc2C1=O | 39.3% (active)
32 | Cc1ccc(C)c(S(=O)(=O)Nc2cc(SCC(=O)O)c(O)c3ccccc23)c1 | 55.2% (active)
33 | O=C1C=CC(=O)c2c(O)c(CO)c(CO)c(O)c21 | 39.3% (active)
34 | COc1cc(/C=C2\SC(c3ccc(C)cc3)=NC2=O)ccc1O | 32.2% (active)
35 | CCc1ccc(C2=NNC(=Nc3cccc(S(=O)(=O)N(C)C)c3)SC2)cc1 | -141%
36 | CC(=O)NC1C(=O)N(CCN2CCOCC2)c2ccc(Br)cc21 (configuration not stated) | 61% (active)
37 | Cc1ccc(N=C2C(=S)N(c3ccc(C)cc3)C(=N)N2/N=C/c2ccc(Cl)cc2)cc1 | -45.3%
